The record followed here is PubChem BioAssay (NCATS).

Inconclusive results are not listed. Activity calls are given as the source filed them. Calls come from the whole dose curve; as a rule, active = well fitted curve in the direction sought with a large enough effect; inconclusive = small, poorly fitted or top-dose-only effect, or another doubt; inactive = no such curve, though single readings can be large or run the other way.
% is set by controls: 0 for no effect and ±100 for the full control effect; potency is the fitted concentration of half-maximal effect.

The nature of this experiment: qHTS Assay for Identifying Gametocytocidal Compounds (AID 743244).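 For max response: actives lower the fluorescent signal which means gametocytes are killed.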 Particulars: P. falciparum 3D7 stage III-V gametocytes, alamarBlue, 72 h; max response: stronger effect = lower value. The essentials: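 Fluorescence at Ex 525/Em 598 nm, recorded 24 h after alamarBlue addition, reports residual metabolic activity of 3D7 gametocytes (stages III–V) following 72 h compound exposure at 37 °C, 5% CO2.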
(In general: In qHTS, concentration-response curves come from the screen itself.)
Regarding `CC[C@@H]1C(=O)N(C)c2cnc(Nc3ccc(C(=O)NC4CCN(C)CC4)cc3OC)nc2N1C1CCCC1`, the Potency was 2.35 µM (active).

For `CCN1CCN(CC(=O)Nc2ccc(-c3cccc4c(=O)cc(N5CCOCC5)oc34)c3sc4ccccc4c23)CC1`, the Potency is 29.6 µM (active).

As to `Cc1cc(Nc2cc(N3CCN(C)CC3)nc(C=Cc3ccccc3)n2)n[nH]1`, the Potency was 8.33 µM (active).

On to `CC(NCc1ccc2c(c1)nc(NC(=O)c1ccc(-c3cn[nH]c3)s1)n2CC(C)(C)O)C(C)(C)C` (centres undefined), for which the Potency was 9.35 µM (active).

With `COc1ccc2c(c1)CC[C@@H](CN(C)CC(=O)O)[C@H]2c1ccccc1`, the max response was 4.46% (inactive).

For the compound `CC(=O)c1c(C)c2cnc(Nc3ccc(N4CCNCC4)cn3)nc2n(C2CCCC2)c1=O`, the Potency was 7.43 µM (active).

`O=C(O)[C@H](Cc1c[nH]c2ccccc12)N1C(=O)c2ccccc2C1=O`: the max response is 33.4% (inactive).

Take `COc1cc2ncn(-c3cc(OCc4ccccc4C(F)(F)F)c(C(N)=O)s3)c2cc1OC`: the max response is 18.7% (inactive).

`C=CCn1c(=O)c2cnc(Nc3ccc(N4CCN(C)CC4)cc3)nc2n1-c1cccc(C(C)(C)O)n1`: the Potency was 3.32 µM (active).

In the case of `C1Cc2[nH]nc(-c3nn[nH]n3)c2C1`, the max response was 38.3% (inactive).

On to `CC1(C)OC2=C(C(=O)c3ccccc3C2=O)[C@H](NCc2ccccc2)[C@H]1O`, for which the Potency is 0.743 µM (active).

For `c1ccc2c(CCNc3ccc(Nc4ccncc4)cc3)c[nH]c2c1`, the Potency is 9.35 µM (active).

For the compound `CC(C)C[C@H](NC(=O)CNC(=O)c1cc(Cl)ccc1Cl)B(O)O`, the Potency was 18.7 µM (active).

As for `Cc1cc(Nc2cc(N3CCN(C)CC3)nc(Sc3ccc(NC(=O)C4CC4)cc3)n2)n[nH]1`, the Potency was 23.5 µM (active).
